# High-throughput results: PubChem BioAssay, National Center for Advancing Translational Sciences (NCATS)
# JMJD2A Tudor: qHTS Assay for Inhibitors of JMJD2A-Tudor Domain | AID 504339, 2011 | 390,000 tested, 4.4% active | AlphaScreen JMJD2A-Tudor / H3K4me3 peptide binding | Potency, µM (titrated, usually from 114 µM), for inactives: top-dose activity change, negative = inhibition, hits mostly inhibitors | Lysine-specific demethylase 4A (Homo sapiens), O75164; also: % is scaled to controls: 0 for no effect and ±100 for the full control effect; nearly all actives have a fitted effect of over 50% in size
# L3MBTL1 block: qHTS Assay for the Inhibitors of L3MBTL1 | Lethal(3)malignant brain tumor-like protein 1 (Homo sapiens), Q9Y468 | AlphaScreen L3MBTL1–H3K9me1 peptide binding | Potency, µM (highest dose often 57.1 µM), for the others: top-dose activity, negative = inhibition, hits mostly inhibitors | 230,000 tested, 0.66% active | AID 485360, 2010; also: % is scaled to controls: 0 for no effect and ±100 for the full control effect; nearly all actives have a fitted effect of over 60% in size
#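 AlphaScreen assay: L3MBTL1 (50 nM final) was preincubated 30 min at room temperature with biotinylated H3(1-15)K9me1 peptide (75 nM final), then 30 min with library compounds; streptavidin donor and nickel chelate acceptor beads (10 ug/mL final) added, 30 min dark.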
# HP1b chromo inh: HTS for Inhibitors of HP1-beta Chromodomain Interactions with Methylated Histone Tails; Chromobox protein homolog 1 (Homo sapiens), P83916; AlphaScreen HP1-beta / biotin-H3K9me3 peptide binding; Potency, µM (titrated, usually from 114 µM), for the others: top-dose activity change, negative = inhibition, actives largely listed as inhibitors; 390,000 tested, 0.56% active; AID 540317, 2011; also: nearly all actives have a fitted effect of over 70% in size
#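 AlphaScreen: HP1-beta (50 nM) preformed 30 min with biotin-H3(1-18)K9me3 peptide (50 nM) in PBS pH 7.4, 0.01% Tween-20. Compound added for 30 min at RT, then streptavidin donor/nickel chelate acceptor beads (10 ug/mL) for 30 min.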
# BAZ2B inh: qHTS Assay for Inhibitors of BAZ2B; AlphaScreen BAZ2B-H3K14Ac peptide displacement; Potency, µM (titrated, usually from 114 µM), inactives show top-dose activity change, negative = inhibition, actives largely listed as inhibitors; 360,000 tested, 4.4% active; also: % is scaled to controls: 0 for no effect and ±100 for the full control effect; nearly all actives have a fitted effect of over 60% in size
# Target sequence (Q9UIF8 whole entry, looked up): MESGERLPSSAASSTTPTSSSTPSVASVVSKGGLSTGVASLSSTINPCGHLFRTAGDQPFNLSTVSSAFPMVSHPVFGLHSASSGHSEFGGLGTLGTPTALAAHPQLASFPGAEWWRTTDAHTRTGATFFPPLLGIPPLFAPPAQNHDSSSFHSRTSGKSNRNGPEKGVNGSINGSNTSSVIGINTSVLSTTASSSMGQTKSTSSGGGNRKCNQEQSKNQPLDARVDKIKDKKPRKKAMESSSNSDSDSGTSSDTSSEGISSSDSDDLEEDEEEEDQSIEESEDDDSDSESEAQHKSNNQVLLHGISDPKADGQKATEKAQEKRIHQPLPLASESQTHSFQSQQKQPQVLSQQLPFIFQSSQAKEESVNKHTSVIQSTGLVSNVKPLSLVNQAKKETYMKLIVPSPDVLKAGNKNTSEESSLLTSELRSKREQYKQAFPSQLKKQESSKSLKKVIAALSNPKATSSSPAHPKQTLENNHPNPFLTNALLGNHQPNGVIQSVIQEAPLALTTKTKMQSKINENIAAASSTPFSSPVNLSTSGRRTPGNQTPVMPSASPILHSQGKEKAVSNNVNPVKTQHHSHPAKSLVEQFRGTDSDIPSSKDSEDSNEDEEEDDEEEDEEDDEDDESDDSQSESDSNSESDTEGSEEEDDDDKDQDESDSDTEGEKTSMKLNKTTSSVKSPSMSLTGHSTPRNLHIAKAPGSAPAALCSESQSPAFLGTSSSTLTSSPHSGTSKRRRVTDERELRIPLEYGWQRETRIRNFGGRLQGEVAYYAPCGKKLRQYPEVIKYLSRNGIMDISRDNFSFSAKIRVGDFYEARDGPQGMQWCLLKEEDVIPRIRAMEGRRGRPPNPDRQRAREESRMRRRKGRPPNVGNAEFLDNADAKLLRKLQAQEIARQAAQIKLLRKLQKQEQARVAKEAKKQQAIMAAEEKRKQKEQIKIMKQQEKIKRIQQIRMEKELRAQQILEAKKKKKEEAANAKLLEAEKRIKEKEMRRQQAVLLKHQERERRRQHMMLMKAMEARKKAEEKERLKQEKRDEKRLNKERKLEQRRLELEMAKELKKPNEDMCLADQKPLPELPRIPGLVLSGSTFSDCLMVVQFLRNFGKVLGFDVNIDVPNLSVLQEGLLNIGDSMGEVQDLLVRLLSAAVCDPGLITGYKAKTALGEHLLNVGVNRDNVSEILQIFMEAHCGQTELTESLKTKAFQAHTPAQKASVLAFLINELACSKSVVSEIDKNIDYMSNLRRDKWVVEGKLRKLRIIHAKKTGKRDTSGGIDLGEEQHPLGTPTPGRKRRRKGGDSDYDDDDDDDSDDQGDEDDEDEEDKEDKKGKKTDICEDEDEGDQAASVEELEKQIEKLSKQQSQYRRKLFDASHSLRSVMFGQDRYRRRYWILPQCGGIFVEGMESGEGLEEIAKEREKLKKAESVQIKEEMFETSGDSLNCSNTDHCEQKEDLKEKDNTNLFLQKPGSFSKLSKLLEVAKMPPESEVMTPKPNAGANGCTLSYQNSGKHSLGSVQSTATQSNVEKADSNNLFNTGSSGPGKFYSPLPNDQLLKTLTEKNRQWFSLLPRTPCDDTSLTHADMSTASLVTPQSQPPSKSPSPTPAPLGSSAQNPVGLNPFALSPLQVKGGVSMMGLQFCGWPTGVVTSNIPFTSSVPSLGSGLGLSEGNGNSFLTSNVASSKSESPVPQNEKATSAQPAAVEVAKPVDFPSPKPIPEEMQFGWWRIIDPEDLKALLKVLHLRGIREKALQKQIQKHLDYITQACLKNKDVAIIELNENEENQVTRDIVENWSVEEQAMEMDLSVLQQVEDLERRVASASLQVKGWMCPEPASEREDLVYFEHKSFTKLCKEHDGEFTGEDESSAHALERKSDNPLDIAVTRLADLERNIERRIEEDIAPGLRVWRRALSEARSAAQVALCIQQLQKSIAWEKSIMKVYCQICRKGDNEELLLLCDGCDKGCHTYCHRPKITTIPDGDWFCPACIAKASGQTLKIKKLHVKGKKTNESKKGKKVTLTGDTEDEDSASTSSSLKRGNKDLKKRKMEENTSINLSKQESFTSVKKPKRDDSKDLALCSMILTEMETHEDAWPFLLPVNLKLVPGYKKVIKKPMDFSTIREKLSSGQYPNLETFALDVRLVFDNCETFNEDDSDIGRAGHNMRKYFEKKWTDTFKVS
#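 AlphaScreen displacement: compounds (up to 110uM) incubated 30 min at room temperature with a preformed 50 nM BAZ2B/50 nM biotinylated H3K14Ac peptide complex in PBS pH 7.4 with Tween-20. Donor and acceptor beads at 10 ug/mL final added, 20 min light-protected before reading.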
# PLK1 PBD inh: qHTS for Inhibitors of PLK1-PDB (polo-like kinase 1 - polo-box domain): Primary Screen | Plk1 PBD binding of FITC phosphopeptide, fluorescence polarization | Potency, µM, without a hit: max response, negative = inhibition, hits mostly inhibitors | 360,000 tested, 2.8% active | AID 720504, 2013; also: series mostly up to about 57 µM; % is scaled to controls: 0 for no effect and ±100 for the full control effect; nearly all actives have a fitted effect of over 65% in size
# VDR inhibitor: Inhibitors of the vitamin D receptor (VDR): qHTS; Vitamin D3 receptor (Homo sapiens), P11473; VDR-SRC2-3 peptide fluorescence polarization, 2 h; Potency, µM, for the others: max response, negative = inhibition, hits mostly inhibitors; 400,000 tested, 0.93% active; AID 504847, 2011; also: % is scaled to controls: 0 for no effect and ±100 for the full control effect
#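 Inhibition of the VDR/SRC2-3 peptide interaction is quantified by fluorescence polarization. Compounds (23 nl, pintool) incubate with the reagents for 2 hours at ambient room temperature.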
# An asterisk follows results filed as active; ? = inconclusive; · = no result shown; [ ] = remark or other dose. This is a sample that favours compounds with a hit; in the whole collection about 6.9% have one here. Calls follow the shape of the dose curve; as a rule, active = well fitted curve in the direction sought with a large enough effect; inconclusive = small, poorly fitted or top-dose-only effect, or another doubt; inactive = no such curve, though single readings can be large; an effect the other way counts as inactive or inconclusive. Potency is read from the fitted curve at half-maximal effect.
SMILES,JMJD2A Tudor,L3MBTL1 block,HP1b chromo inh,BAZ2B inh,PLK1 PBD inh,VDR inhibitor
O=C(O)CCc1ccc(-c2ccc(Cl)cc2)n1-c1cccc(C(F)(F)F)c1,?,·,-22%,35µM*,·,?
CCCCS(=O)(=O)Nc1ccc(C)cn1,-18%,-1%,?,-2%,21µM*,?
COc1cc(CN(C(=O)COc2ccc(Cl)c(C)c2)c2ccccn2)cc(OC)c1OC,-6%,·,40%,-5%,·,2%
CC1=NN(c2ccccc2)C(=O)C1=Cc1ccccc1,·,·,·,·,4.7µM*,·
CCOc1cc(N2CCOCC2)c(OCC)cc1NC(=O)c1ccccc1C,?,4%[11.4 µM],-10%,?,?,-21%
CN(CCc1ccccc1)c1cc2c(c3c1ccn3C)C1CCC2O1 (centres undefined),·,·,·,·,-26%,·
COC(=O)CCCCCCCCC(O)CN(C)C (centres undefined),-15%[11.4 µM],11%,4%,2%,27µM*,?
CCOC(=O)[C@]12CCC=C1N(Cc1ccc(Cl)cc1Cl)C(=O)[C@H](CC(=O)N1CCOCC1)C2,·,·,·,·,-7%,·
Cc1ccc2c(c1)C(c1ccc(F)cc1)N(C(=O)COc1ccc(Cl)cc1Cl)CC(=O)N2 (centres undefined),-18%,·,16%,-14%,·,-14%
Cc1ccc(OCc2n[nH]c(=S)n2Cc2ccccc2)cc1,-28%,-2%,20%,-20%,-17%,3%
Cc1ccc(N2CCN(C(=O)Nc3cn(CC(C)C)c(=O)c4ccccc34)CC2)c(C)c1,?,·,18%,0%[57.1 µM],·,7%
CC(C)(C)OC(=O)C[C@@H]1C/C=C\C[C@@H](CC(=O)N[C@@H](CO)Cc2ccccc2)C(=O)NCCOC1=O,-6%,3%,31%,·,-8%,-6%
Cc1cc(C)n(-c2nc(Nc3ccccc3)nc(-n3nc(C)cc3C)n2)n1,?,-5%,25%,79µM*,-7%,2%
Nc1nc2cc(Cl)ccc2cc1C(=O)NCCCc1ccccc1,·,·,·,·,-1%,·
Oc1c(Cl)cc(Cl)c2c1NCCC2,56µM*,-6%,50µM*,?,4.7µM*,32µM*
Cc1sc(-n2c(C)cc(/C=N/n3cnnc3)c2C)c(C#N)c1C,?,-4%,-36%,?,17µM*,?
Cc1ccc(-n2[nH]c(C)c(C=Nc3ccc(S(=O)(=O)Nc4nccs4)cc3)c2=O)cc1C,-32%,-4%,-2%,?,-30%,-22%
CCC(=O)Nc1ccc2nc3c(=O)[nH]c(=S)[nH]c3nc2c1,56µM*,·,?,50µM*,?,8%
c1cncc(-c2csc(-c3cccnc3)n2)c1,-5%,·,34%,0%,6%,1%
C(=N\n1cnnc1)/c1cccs1,-13%,·,29%,12%,0%,0%
CC[C@@]1(c2ccccc2C)C(=O)N(C(=O)OC)N1C(=O)OC,-4%,5%,42%,-6%,11µM*,?
Nc1ccc(C(=O)Nc2ccc(OC(F)(F)C(F)F)c(NC(=O)c3ccc(N)cc3)c2)cc1,-26%,-2%,9%,1%,-2%,10%
COc1ccc(NC(=O)COc2ccc(C(=O)OCC(=O)N(C(C)C)C(C)C)cc2OC)cc1,-26%,15%,?,-16%,24µM*,-8%
CCc1ccc(/C=C2/C(=O)N(CC)C(=S)N2C)s1,42%,9%,47%,28%,24µM*,-21%
CC1(C(=O)NCc2cccnc2)CCN1C(=O)Cc1cccs1 (centres undefined),·,·,·,·,-2%,·
SMILES,JMJD2A Tudor,L3MBTL1 block,HP1b chromo inh,BAZ2B inh,PLK1 PBD inh,VDR inhibitor
OCCCNCc1ccc(N(c2ccccc2)c2ccccc2)cc1,40µM*,·,71µM*,56µM*,-8%,-9%
Cc1c(C(=O)OC2CCCC2)[nH]c2c1C(=O)CC(c1ccco1)C2 (centres undefined),?,-24%,4%,?,-19%,8%
CCCNC(=O)c1cc(C2CCCN(C(=O)c3ccccc3)C2)on1 (centres undefined),·,·,·,·,3%,·
CCn1cc(C(=O)Nc2cccc(Cl)c2)c2cc(OC)c(OC)cc2c1=O,-15%,·,13%,-1%,·,10%
COCCNCc1cc(C)n(-c2cc(S(=O)(=O)N3CCOCC3)ccc2N2CCCC2)c1C,5µM*,·,-37%,·,3%,5%
CCc1nnc(NS(=O)(=O)c2ccc(N/C=C\C(=O)c3ccc4ccccc4c3)cc2)s1,?,1%,-23%,?,24µM*,-23%
COCCCn1c(SCC(N)=O)nnc1-c1ccccc1,-19%,8%,18%,6%,-11%,2%
COc1ccc(-c2nc3ccc(C)cn3c2NCc2ccccc2)cc1SC1CCCCC1,79µM*,-12%,34%,50µM*,-5%,-5%
COc1ccc(S(=O)(=O)N2CCCCC2)cc1NC(=O)c1cccc(S(=O)(=O)N2CC(C)OC(C)C2)c1 (centres undefined),-19%,·,22%,·,-5%,11%
CC1=NN(c2ccccc2)C(=O)C1N=Nc1ccc(N)cc1 (centres undefined),?,25µM*,?,13µM*,24µM*,-19%
N#Cc1ccc(NS(=O)(=O)c2ccc3c(c2)CCC(=O)N3)cc1,79µM*,·,·,·,·,·
C/C1=C2/[N-]C(C(CC(N)=O)[C@@]2(C)CCC(=O)NCC(C)OP(=O)([O-])O[C@H]2[C@@H](O)[C@@H](n3cnc4cc(C)c(C)cc43)O[C@@H]2CO)[C@]2(C)N=C(/C(C)=C3N=C(/C=C4N=C1C(CCC(N)=O)C\4(C)C)[C@@H](CCC(N)=O)[C@]\3(C)CC(N)=O)[C@@H](CCC(N)=O)[C@]2(C)CC(N)=O.CC(=O)O.[Co] (some centres undefined),·,·,·,·,·,10µM*
Cc1sc(NC(=O)CN(Cc2ccc(F)cc2)C(=O)C(C)(C)C)c(C(N)=O)c1C,-1%,6%,29%,6%,-2%,4%
CCn1c(=O)c2sccc2n2c(CCCC(=O)Nc3ccc(Oc4ccccc4)cc3)nnc12,6%,·,46%,0%,·,5%
Cc1ccc(CN2CCSc3ccc(C(=O)NCc4cccnc4)cc32)cc1,40µM*,-1%,-5%,?,-10%,-6%
O=C(CSc1nc2scc(-c3ccco3)c2c(=O)n1-c1ccccc1)NCC1CCCO1 (centres undefined),?,?,3%,35µM*,-4%,-5%
Cc1ccc(N2CC(NC(=O)c3cc4ccccc4o3)CC2=O)cc1 (centres undefined),-19%,·,63%,1%,·,11%
CCCCCCCc1ccc(C2NC(=S)NC3=C2C(=O)c2ccccc23)cc1 (centres undefined),-31%[11.4 µM],·,-10%,-32%,21µM*,?
CC(C)(C)C(=O)NCCc1nc2ccccc2n1CCCCOc1ccc(Cl)cc1,-10%,·,44%,-5%,·,0%
O=C(CN1C(=O)S/C(=C\c2cc(Cl)c(O)c(Cl)c2)C1=O)Nc1ccccc1,?,-5%,-16%,45µM*,?,7%
Cc1ccc2nc(NC(=O)COC(=O)c3ccc(Br)o3)sc2c1,45µM*,-40%,10%,43%,?,-17%
